The list is not random: actives were taken first. Their share in the collection is about 7.7%.
FBPA Giardia inh: inhibitors of Giardia lamblia fructose-1,6-bisphosphate aldolase; A8B2U2; purified Giardia FBPA; Potency, µM (highest dose often 59.6 µM), actives largely listed as inhibitors; hit rate 0.71% among 290,000; AID 2451; note: nearly all actives have a fitted effect of over 55% in size
Target sequence (A8B2U2 whole entry, looked up): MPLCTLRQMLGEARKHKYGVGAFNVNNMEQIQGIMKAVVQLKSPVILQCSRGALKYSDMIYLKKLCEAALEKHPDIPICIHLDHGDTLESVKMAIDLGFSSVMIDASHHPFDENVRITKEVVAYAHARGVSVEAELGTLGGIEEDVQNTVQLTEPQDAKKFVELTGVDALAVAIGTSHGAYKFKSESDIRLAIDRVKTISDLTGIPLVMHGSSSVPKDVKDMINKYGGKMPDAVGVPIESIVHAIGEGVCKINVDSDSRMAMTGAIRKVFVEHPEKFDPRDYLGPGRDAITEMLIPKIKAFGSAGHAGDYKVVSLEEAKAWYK
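Giardia FBPA (40 nM reagent) was preincubated 10 min at RT with compound (up to 57.5 uM final), then substrate plus GAPDH/TPI/NAD/arsenate coupling system with diaphorase/resazurin was added; resorufin fluorescence (525/598 nm) was read after 20 min.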
RE007 growth inh: less growth of the S. pombe RE007 Vpr strain; S. pombe RE007 Vpr strain, BacTiter-Glo ATP luminescence, 24 h; Potency, µM (titrated, usually from 92.2 µM), actives largely listed as inhibitors; hit rate 0.21% among 360,000; AID 651644; active = well fitted falling curve with a large enough effect; inconclusive = small, poorly fitted or top-dose-only effect; inactive = no such curve, though single readings can be large or run the other way; note: nearly all actives have a fitted effect of over 50% in size
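Fission yeast strain RE007, carrying one chromosomally integrated HIV-1 vpr copy, was seeded at OD 0.01 in PMG+AL medium with 23 nL pinned compound. After 24 h at 30 °C and 99% humidity, viability was read by BacTiter-Glo luminescence.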
TbPYK inhibitor: blocks Trypanosoma brucei pyruvate kinase; TbPYK enzyme, Kinase-Glo Plus ATP luminescence, 45 min; Potency, µM (doses to about 76.8 µM), actives largely listed as inhibitors; hit rate 0.12% among 410,000; AID 624173; note: nearly all actives have a fitted effect of over 50% in size
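Readout: single end-point luminescence (Kinase-Glo Plus, 10 min). Reaction conditions were TbPYK/substrate plus 130 uM ADP, 45 min at RT, pH 7.2 TEA buffer. No-enzyme wells served as controls, and data were normalized before concentration-response fitting.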
FMDV inh: blocks foot and mouth disease virus; Potency, µM (titrated, usually from 57.9 µM), hits mostly inhibitors; hit rate 1.2% among 410,000; FMDV antiviral cell-based qHTS; AID 1159524; calls by dose curve; tested in HEK293T cells; note: read-out not given here; nearly all actives have a fitted effect of over 45% in size
HCMV antiviral: human cytomegalovirus inhibition; HFF cells, HCMV-luciferase reporter, 72 h; stronger effect = lower value; activity change, negative = inhibition, % at 57.5 µM; hit rate 4.5% among 410,000; in the data active = activity change below about -60%; inconclusive = no clear call, values can overlap the other calls; inactive = above about -39%
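Human foreskin fibroblasts infected with luciferase-reporter HCMV at MOI 1 PFU/cell, compounds at two doses. Luciferase measured 72 h post infection; normalized to buffer-only basal and Salinomycin (10uM) controls.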
Sm TGR inh: inhibitors of Schistosoma mansoni thioredoxin glutathione reductase | Q962Y6 | purified TGR, DTNB reduction, TNB absorbance 405 nm | Potency, µM (top dose mostly 114 µM), most hits filed as inhibitors | hit rate 3% among 360,000; note: nearly all actives have a fitted effect of over 60% in size
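Kinetic colorimetric format: TGR-catalysed, NADPH-driven DTNB reduction monitored via TNB absorbance. Enzyme dispensed at 20 nM; compound exposure 15 min at room temperature before reaction start.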
A number is an active result; . = inactive; ? = inconclusive; / = not tested or not shown; [ ] = dose if it differs, or a comment. Unless noted, calls come from the whole dose curve; as a rule, active = well fitted curve in the direction sought with a large enough effect; inconclusive = small, poorly fitted or top-dose-only effect, or another doubt; inactive = no such curve, though single readings can be large; an effect the other way counts as inactive or inconclusive.

SMILES | FBPA Giardia inh | RE007 growth inh | TbPYK inhibitor | FMDV inh | HCMV antiviral | Sm TGR inh
Cc1cc(C)nc(NN=CC2=C(N3CCOCC3)/C(=C/c3ccc(Cl)cc3)CC2)n1 | / | . | . | . | . | /
Oc1ccc(O)c2c1C1(Cl)C(Cl)=C(Cl)C2(Cl)C1(Cl)Cl | / | . | . | ? | -64 | /
CCCCC1(Br)C(=O)N(c2ccccc2)N(c2ccccc2)C1=O | / | . | ? | . | ? | 14µM
CN1/C(=C/c2cccc[n+]2CCO)Sc2ccccc21 | . | . | . | . | ? | .
Cc1ccc(C)c(N2CCN(C(=O)CCC(=O)N3CCOc4ccc(Cl)cc43)CC2)c1 | . | . | . | . | -80 | .
O=C1NC(=O)C2(CCc3ccccc32)N1 (centres undefined) | . | . | . | . | . | .
Cc1cc(C)n(-c2ccc(C(=O)OCC(=O)N(CC(C)C)C3CCS(=O)(=O)C3)cc2)n1 (centres undefined) | . | . | . | . | -86.5 | .
CC[N+]1(C)CCC(O)(c2ccc(OC)cc2)C(C(=O)c2ccc(OC)cc2)C1 (centres undefined) | / | 40µM | . | ? | . | /
O=C(Nc1ccc(NC(=O)C2CC2)cc1)c1cccs1 | . | . | . | . | -77.5 | .
O=C(O)CCn1nnc(-c2cccs2)n1 | / | . | . | . | . | .
CCOC(=O)N1CN(C(=O)OCC)CN(C(=O)OCC)C1 | . | / | . | . | . | .
COc1ccc(N2C3=C(CC4=C2CC(C)(C)CC4=O)C(=O)CC(C)(C)C3)cc1 | ? | . | ? | / | -99 | ?
CC(C)c1ccc(CNc2nc(NCC3CC3)nc3ccsc23)cc1 | / | . | . | ? | -61.9 | /
Cc1cc2oc(C(=O)N(Cc3ccccc3)C3CCS(=O)(=O)C3)cc(=O)c2cc1C (centres undefined) | / | / | . | . | . | .
Cc1ccc2c(c1)N(C(=O)N1CCC(C(=O)NCc3ccccc3F)CC1)CC(C)O2 (centres undefined) | / | / | . | . | . | .
COc1cc2c(cc1OC)CN(C(=O)CSC1=NCCS1)CC2 | / | . | . | ? | -69 | /
CCOC(=O)C1=C(C)N(c2ccc(OC)cc2)C(=O)/C1=C\c1ccc(O)c(OCC)c1 | ? | . | . | ? | . | 4.47µM
O=c1[nH]c2ccc(NCc3ccccc3F)cc2[nH]1 | / | / | . | . | . | .
Cc1ccc(N2C(=O)[C@@H]3C(C(=O)CCN4C(=O)c5ccccc5C4=O)=NN[C@@H]3C2=O)cc1 | . | . | . | . | . | .
CN(C)S(=O)(=O)c1ccc2c(c1)N(CC(=O)Nc1ccc(F)cc1)C(=O)CS2 | / | / | . | . | . | .
O=c1c(-c2ccc(Cl)cc2)nc2cnc(N3CCNCC3)nc2n1Cc1cccs1 | . | / | / | . | / | /
CCOc1ccc(/C=N/Nc2ccc(Cl)nn2)c(O)c1 | . | . | . | . | -82 | .
Cc1ccc(NC(=O)c2ccc(NC(=O)N3CCSc4nc(C)cc(C)c43)cc2)c(Cl)c1 | / | / | .[15.4 µM] | . | . | .
CCn1c(CCNC(=O)c2ccc(OC)cc2)nnc1SCc1ccc(Cl)c(Cl)c1 | . | . | . | ? | -60 | .
O=C(NC(=S)Nc1ccc2cn[nH]c2c1)c1ccccc1 | ? | . | . | . | . | 14.1µM
SMILES | FBPA Giardia inh | RE007 growth inh | TbPYK inhibitor | FMDV inh | HCMV antiviral | Sm TGR inh
Cc1ccsc1C(=O)C1CCCN(Cc2cn(C)nc2C)C1 (centres undefined) | . | . | . | . | . | .
Cc1[nH]c2ccccc2c1C(=O)COC(=O)c1c(-c2c(F)cccc2Cl)noc1C | . | / | . | 32µM | -71 | .
COc1ccc(-n2c(SCC(=O)Nc3ccc4c(c3)OCO4)nc3c([nH]c4ccccc43)c2=O)cc1 | / | / | . | . | . | .
CCCNC(=O)N1[C@@H]2Cn3c(cccc3=O)[C@H]1[C@@H](C(=O)OC)[C@@H]2CO | / | / | / | / | . | /
[NH-]CCC([O-])=NC(Cc1cnc[nH]1)C(=O)[O-].[Zn+2] (centres undefined) | / | / | . | / | / | /
CCOC(=O)N1CCN(CCC(=O)c2ccc(OC)cc2)CC1 | . | 28.2µM | . | . | . | .
CCS(=O)(=O)c1ncc(Cl)c(C(=O)N(Cc2ccccc2)Cc2ccco2)n1 | / | / | . | 14µM | -99 | 8.9µM
O=C(NC(=S)Nc1ccccc1Br)c1ccc2c(c1)OCO2 | / | . | . | . | . | 14µM
CCC(CC)C(=O)N(C)c1c(C)nc2c(OCCOc3ccc(F)cc3)cccn12 | / | . | . | ? | -92 | /
CSc1ccc(C(=O)C2CCCN(Cc3cccn3-c3cccnc3)C2)cc1 (centres undefined) | . | . | . | ? | . | ?
NS(=O)(=O)c1ccc(NC(=S)Nc2ccc(S(=O)(=O)N3CCCC3)cc2)cc1 | . | . | . | . | . | 25µM
Cc1nc(SCC(=O)NCC2COc3ccccc3O2)c2c(C)c(C)sc2n1 (centres undefined) | / | . | . | ? | . | .
COc1ccc(-c2csc(C(C)(O)c3ccc(F)c(F)c3)n2)cc1 (centres undefined) | / | ? | . | . | -63 | /
O=C(O)c1nn(CCOc2c(Cl)cccc2Cl)c(=O)c2ccccc12 | . | . | . | . | -74.7 | .
Cc1nn(-c2ccccc2)c(Cl)c1CN(C(=O)CCl)c1ccc(Cl)cc1 | . | . | . | . | -99 | 2µM
Cc1ccccc1CC1(CO)CCCN(Cc2ccccc2Cl)C1 (centres undefined) | . | . | . | . | . | 25µM
O=C(Nc1nnc(S(=O)(=O)N2CCCCC2)s1)c1ccc(F)cc1 | / | / | . | . | . | .
S=C(NCc1cccs1)Nc1cccc(Cl)c1Cl | . | . | . | . | -79 | ?
CCC/C(=N/NC(=O)c1nnn(-c2nonc2N)c1CN1CCCCC1)c1ccccc1 | / | . | . | . | . | /
O=c1oc2ccc3ccccc3c2cc1-c1nnc(Nc2ccc(Cl)cc2Cl)s1 | / | / | . | . | . | .
COc1ccc2[nH]cc(CCNC(C)=O)c2c1 | . | .[18.4 µM] | . | . | . | /
O=C(CCl)N=c1sccn1Cc1ccc(Cl)cc1Cl | . | . | . | ? | -99 | 13µM
C=CCc1cccc(/C=N/NC(=O)CNc2cccc3ccccc23)c1O | ? | . | . | . | . | .
